Holding throughout (assay): DAPPL (digital affinity profiling via proximity ligation, sequencing); 10 mM Tris-HCl pH 7.5, 50 mM NaCl, 1 mM DTT, 4% glycerol, room temperature, 30 min; GST-TFs on glutathione beads, 16-mer random dsDNA library, 0.1% formaldehyde crosslink after washing; high values mean tight binding
For one experiment, the target named is T1, FEV (Homo sapiens, UniProt Q99581 1-238).
T1 sequence: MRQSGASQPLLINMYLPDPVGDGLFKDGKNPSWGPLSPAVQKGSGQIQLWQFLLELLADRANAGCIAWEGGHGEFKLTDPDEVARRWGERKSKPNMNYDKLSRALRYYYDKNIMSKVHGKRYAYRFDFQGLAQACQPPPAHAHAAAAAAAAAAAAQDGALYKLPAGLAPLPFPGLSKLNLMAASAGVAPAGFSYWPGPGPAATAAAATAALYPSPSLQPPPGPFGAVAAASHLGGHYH
The following applies: protein: recombinant; tags: N-terminal GST; dsDNA, one strand shown. The essentials:
(§1)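 In yeast, human transcription factors were expressed with a GST fusion, then pulled down on glutathione beads and given DNA barcodes. Pooled with a tag-only sample, they were exposed to 200 nmole of a 16-mer random double-stranded DNA library (Tris/NaCl/DTT/glycerol buffer, room temperature, 30 min), washed, crosslinked with 0.1% formaldehyde, proximity-ligated using BsaI/T4 ligase for 1 h at 37 °C, PCR-amplified and read on an Illumina NextSeq500. Each hexamer's frequency of reads for a factor, divided by the matching frequency for the tag-only sample, gives the binding signal.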

Another experiment has as its target ETV5 (Homo sapiens, UniProt P41161 1-510). The following applies: protein: recombinant; tags: N-terminal GST; dsDNA, one strand shown. The procedure, abridged: as §1
The next experiment has as its target HSF1 (Homo sapiens, UniProt Q00613 1-529). The settings on record: protein: recombinant; tags: N-terminal GST; chain copies: 3; dsDNA, one strand shown. The essentials:
as §1

For the next experiment, the target named is T2, SPIC (Homo sapiens, UniProt Q8N5J4 1-248).
T2 sequence: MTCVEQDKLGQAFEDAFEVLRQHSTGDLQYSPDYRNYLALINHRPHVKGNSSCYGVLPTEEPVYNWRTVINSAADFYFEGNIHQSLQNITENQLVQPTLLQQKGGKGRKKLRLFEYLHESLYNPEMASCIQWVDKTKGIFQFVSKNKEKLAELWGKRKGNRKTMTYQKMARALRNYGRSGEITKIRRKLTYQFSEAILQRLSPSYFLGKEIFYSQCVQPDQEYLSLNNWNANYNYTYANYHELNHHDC
The settings on record: protein: recombinant; tags: N-terminal GST; dsDNA, one strand shown. The essentials: as §1

In a further experiment the target is ELF4 (Homo sapiens, UniProt Q99607 1-663). The settings on record: protein: recombinant; tags: N-terminal GST; dsDNA, one strand shown. The essentials:
as §1

Another experiment concerns the target T3, ELK4 (Homo sapiens, UniProt P28324-2 1-405).
T3 sequence: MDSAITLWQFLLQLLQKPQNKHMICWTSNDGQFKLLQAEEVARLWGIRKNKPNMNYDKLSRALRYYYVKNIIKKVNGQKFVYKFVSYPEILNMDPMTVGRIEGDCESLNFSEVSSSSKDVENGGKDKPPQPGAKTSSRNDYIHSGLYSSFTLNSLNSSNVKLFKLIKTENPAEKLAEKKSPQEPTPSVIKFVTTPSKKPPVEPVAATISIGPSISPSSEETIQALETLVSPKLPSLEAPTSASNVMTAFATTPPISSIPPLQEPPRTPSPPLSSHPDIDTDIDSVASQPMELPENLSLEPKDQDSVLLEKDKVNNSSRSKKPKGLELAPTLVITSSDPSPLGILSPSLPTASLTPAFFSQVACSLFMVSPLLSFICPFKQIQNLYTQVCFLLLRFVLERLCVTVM
The settings on record: protein: recombinant; tags: N-terminal GST; dsDNA, one strand shown. The essentials:
as §1

In a further experiment the target is T4, ETV2 (Homo sapiens, UniProt O00321 1-342).
T4 sequence: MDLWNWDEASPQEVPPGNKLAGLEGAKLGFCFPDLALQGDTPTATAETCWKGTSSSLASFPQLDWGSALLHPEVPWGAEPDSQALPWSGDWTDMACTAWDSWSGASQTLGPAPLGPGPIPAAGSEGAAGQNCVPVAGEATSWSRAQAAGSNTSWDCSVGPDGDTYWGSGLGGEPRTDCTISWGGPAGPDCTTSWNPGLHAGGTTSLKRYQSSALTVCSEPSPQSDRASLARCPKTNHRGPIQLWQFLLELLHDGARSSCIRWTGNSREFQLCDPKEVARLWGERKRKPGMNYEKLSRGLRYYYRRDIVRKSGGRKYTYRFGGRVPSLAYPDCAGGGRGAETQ
The following applies: protein: recombinant; tags: N-terminal GST; dsDNA, one strand shown. The essentials:
as §1

The target of a further experiment is T5, ELF3 (Homo sapiens, UniProt P78545 1-371).
T5 sequence: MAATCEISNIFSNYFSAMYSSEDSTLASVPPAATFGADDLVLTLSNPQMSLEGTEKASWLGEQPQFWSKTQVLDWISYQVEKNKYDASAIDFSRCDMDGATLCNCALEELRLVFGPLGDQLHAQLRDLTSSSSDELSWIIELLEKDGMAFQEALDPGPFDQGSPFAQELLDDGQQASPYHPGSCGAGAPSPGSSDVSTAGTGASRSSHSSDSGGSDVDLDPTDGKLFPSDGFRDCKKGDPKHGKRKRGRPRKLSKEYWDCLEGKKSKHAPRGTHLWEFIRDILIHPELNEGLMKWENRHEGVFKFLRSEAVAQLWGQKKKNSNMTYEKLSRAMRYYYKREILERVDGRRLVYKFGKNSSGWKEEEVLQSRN
The following applies: protein: recombinant; tags: N-terminal GST; dsDNA, one strand shown. The essentials:
as §1

Another experiment has as its target CRX (Homo sapiens, UniProt O43186 1-299). The following applies: protein: recombinant; tags: N-terminal GST; dsDNA, one strand shown. The procedure, abridged: as §1
In another experiment the target is ETV1 (Homo sapiens, UniProt P50549 1-477). The settings on record: protein: recombinant; tags: N-terminal GST; dsDNA, one strand shown. The procedure, abridged: as §1
Sequence of ETV1 (P50549 whole entry): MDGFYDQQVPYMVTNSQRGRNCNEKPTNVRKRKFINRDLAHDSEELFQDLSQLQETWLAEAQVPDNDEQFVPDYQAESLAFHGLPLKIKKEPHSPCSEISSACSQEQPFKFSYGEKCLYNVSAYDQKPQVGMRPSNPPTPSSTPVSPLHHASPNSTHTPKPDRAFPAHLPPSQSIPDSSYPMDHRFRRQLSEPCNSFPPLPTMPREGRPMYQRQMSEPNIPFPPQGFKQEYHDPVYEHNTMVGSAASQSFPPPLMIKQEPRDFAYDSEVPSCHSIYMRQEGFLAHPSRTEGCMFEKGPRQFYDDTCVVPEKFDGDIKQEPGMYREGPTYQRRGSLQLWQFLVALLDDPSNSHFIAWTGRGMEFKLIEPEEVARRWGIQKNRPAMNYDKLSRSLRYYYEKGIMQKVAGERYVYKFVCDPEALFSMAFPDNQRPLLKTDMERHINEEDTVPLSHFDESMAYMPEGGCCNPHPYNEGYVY

Sequence of ETV5 (P41161 whole entry): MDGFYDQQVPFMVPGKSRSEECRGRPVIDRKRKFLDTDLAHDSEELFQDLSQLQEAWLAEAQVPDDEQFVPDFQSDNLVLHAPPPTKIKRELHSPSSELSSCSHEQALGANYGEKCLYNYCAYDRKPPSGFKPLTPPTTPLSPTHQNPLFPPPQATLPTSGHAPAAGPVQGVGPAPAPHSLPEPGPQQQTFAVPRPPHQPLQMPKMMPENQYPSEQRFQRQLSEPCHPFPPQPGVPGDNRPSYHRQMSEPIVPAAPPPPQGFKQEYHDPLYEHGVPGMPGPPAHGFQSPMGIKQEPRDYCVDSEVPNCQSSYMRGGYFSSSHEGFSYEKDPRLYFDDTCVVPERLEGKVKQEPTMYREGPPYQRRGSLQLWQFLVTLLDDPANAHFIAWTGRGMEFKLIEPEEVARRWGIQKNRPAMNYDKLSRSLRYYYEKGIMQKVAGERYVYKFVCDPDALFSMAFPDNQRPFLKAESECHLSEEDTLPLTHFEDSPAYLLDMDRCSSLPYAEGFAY
Sequence of HSF1 (Q00613 whole entry): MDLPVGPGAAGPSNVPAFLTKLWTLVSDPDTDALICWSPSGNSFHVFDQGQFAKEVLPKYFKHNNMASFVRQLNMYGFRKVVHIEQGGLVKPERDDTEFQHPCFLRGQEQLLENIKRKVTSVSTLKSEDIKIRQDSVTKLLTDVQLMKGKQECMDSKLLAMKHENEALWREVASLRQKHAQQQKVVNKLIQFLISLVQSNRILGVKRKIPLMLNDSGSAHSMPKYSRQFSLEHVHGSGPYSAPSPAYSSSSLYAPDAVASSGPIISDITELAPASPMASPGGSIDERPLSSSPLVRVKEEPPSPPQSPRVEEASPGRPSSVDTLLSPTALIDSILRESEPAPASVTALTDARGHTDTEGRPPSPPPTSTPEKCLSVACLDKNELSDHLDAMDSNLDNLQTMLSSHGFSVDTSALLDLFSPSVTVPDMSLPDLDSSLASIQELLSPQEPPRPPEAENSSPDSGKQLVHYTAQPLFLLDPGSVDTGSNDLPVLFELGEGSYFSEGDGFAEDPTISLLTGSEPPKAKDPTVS
Sequence of CRX (O43186 whole entry): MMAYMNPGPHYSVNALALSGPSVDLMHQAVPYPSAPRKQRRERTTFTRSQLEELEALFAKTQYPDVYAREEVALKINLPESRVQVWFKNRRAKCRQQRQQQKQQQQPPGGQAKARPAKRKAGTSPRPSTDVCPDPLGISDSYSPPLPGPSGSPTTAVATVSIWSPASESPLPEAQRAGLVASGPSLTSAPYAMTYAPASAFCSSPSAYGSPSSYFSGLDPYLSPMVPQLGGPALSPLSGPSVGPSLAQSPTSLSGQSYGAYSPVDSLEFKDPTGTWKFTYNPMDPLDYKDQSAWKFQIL
Sequence of ELF4 (Q99607 whole entry): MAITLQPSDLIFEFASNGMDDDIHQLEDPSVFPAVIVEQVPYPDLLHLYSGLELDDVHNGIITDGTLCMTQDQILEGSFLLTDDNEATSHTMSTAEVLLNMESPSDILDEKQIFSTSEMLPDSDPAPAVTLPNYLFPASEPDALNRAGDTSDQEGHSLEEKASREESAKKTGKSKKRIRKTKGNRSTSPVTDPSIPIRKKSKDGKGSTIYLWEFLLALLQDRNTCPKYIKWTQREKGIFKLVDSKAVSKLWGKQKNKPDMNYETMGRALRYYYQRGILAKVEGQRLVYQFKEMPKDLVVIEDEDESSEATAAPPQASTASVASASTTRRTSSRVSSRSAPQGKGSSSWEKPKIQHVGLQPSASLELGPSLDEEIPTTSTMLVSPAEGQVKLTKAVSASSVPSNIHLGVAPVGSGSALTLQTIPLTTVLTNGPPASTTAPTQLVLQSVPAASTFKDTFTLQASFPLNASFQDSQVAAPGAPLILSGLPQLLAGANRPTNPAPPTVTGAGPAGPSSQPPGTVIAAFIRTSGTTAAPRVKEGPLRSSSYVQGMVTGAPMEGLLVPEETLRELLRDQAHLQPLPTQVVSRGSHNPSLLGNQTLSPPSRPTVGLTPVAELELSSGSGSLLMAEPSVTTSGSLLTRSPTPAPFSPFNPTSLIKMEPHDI

Consider CTCATA, for which the binding signal was 1.29 fold enrichment (6-mer frequency, TF over GST control) in the experiment with FEV; 1.37 fold enrichment (6-mer frequency, TF over GST control) with ETV5; 1.25 fold enrichment (6-mer frequency, TF over GST control) with HSF1; 1.46 fold enrichment (6-mer frequency, TF over GST control) with SPIC; 1.41 fold enrichment (6-mer frequency, TF over GST control) with ELF4; 1.35 fold enrichment (6-mer frequency, TF over GST control) with ELK4. Besides, the binding signal with ETV2 is 1.44 fold enrichment (6-mer frequency, TF over GST control); in the experiment with ELF3, 1.34 fold enrichment (6-mer frequency, TF over GST control); with CRX, 1.38 fold enrichment (6-mer frequency, TF over GST control); with ETV1, 1.39 fold enrichment (6-mer frequency, TF over GST control).

In the case of TTTATT, the binding signal with FEV was 1.29 fold enrichment (6-mer frequency, TF over GST control); with ETV5, 1.29 fold enrichment (6-mer frequency, TF over GST control); with HSF1, 1.46 fold enrichment (6-mer frequency, TF over GST control); with SPIC, 1.25 fold enrichment (6-mer frequency, TF over GST control); in the experiment with ELF4, 1.3 fold enrichment (6-mer frequency, TF over GST control); with ELK4 it was 1.27 fold enrichment (6-mer frequency, TF over GST control). The binding signal with ETV2 is 1.29 fold enrichment (6-mer frequency, TF over GST control); with ELF3 it was 1.29 fold enrichment (6-mer frequency, TF over GST control); in the experiment with CRX, 1.93 fold enrichment (6-mer frequency, TF over GST control); in the experiment with ETV1, 1.27 fold enrichment (6-mer frequency, TF over GST control).

As for TTGACC, the binding signal was 1.33 fold enrichment (6-mer frequency, TF over GST control) with FEV; 1.41 fold enrichment (6-mer frequency, TF over GST control) in the experiment with ETV5; 1.16 fold enrichment (6-mer frequency, TF over GST control) in the experiment with HSF1; 1.45 fold enrichment (6-mer frequency, TF over GST control) with SPIC; 1.44 fold enrichment (6-mer frequency, TF over GST control) with ELF4; 1.4 fold enrichment (6-mer frequency, TF over GST control) with ELK4. Moreover, the binding signal was 1.38 fold enrichment (6-mer frequency, TF over GST control) with ETV2; 1.27 fold enrichment (6-mer frequency, TF over GST control) with ELF3; 1.19 fold enrichment (6-mer frequency, TF over GST control) with CRX; 1.41 fold enrichment (6-mer frequency, TF over GST control) with ETV1.

Consider TCCCCG, for which the binding signal with FEV was 1.17 fold enrichment (6-mer frequency, TF over GST control); in the experiment with ETV5, 1.22 fold enrichment (6-mer frequency, TF over GST control); in the experiment with HSF1, 1.16 fold enrichment (6-mer frequency, TF over GST control); in the experiment with SPIC, 1.04 fold enrichment (6-mer frequency, TF over GST control); with ELF4, 1.22 fold enrichment (6-mer frequency, TF over GST control); in the experiment with ELK4, 1.12 fold enrichment (6-mer frequency, TF over GST control). Also, the binding signal with ETV2 is 1.26 fold enrichment (6-mer frequency, TF over GST control); in the experiment with ELF3, 1.27 fold enrichment (6-mer frequency, TF over GST control); with CRX it was 1.21 fold enrichment (6-mer frequency, TF over GST control); with ETV1, 1.13 fold enrichment (6-mer frequency, TF over GST control).

As to TGTAAA, the binding signal in the experiment with FEV is 1.08 fold enrichment (6-mer frequency, TF over GST control); with ETV5, 1.16 fold enrichment (6-mer frequency, TF over GST control); in the experiment with HSF1, 1.2 fold enrichment (6-mer frequency, TF over GST control); with SPIC, 1.24 fold enrichment (6-mer frequency, TF over GST control); with ELF4 it was 1.13 fold enrichment (6-mer frequency, TF over GST control); with ELK4, 1.1 fold enrichment (6-mer frequency, TF over GST control). The binding signal was 1.16 fold enrichment (6-mer frequency, TF over GST control) in the experiment with ETV2; 1.23 fold enrichment (6-mer frequency, TF over GST control) with ELF3; 1.2 fold enrichment (6-mer frequency, TF over GST control) with CRX; 1.14 fold enrichment (6-mer frequency, TF over GST control) with ETV1.

Regarding TACATC, the binding signal in the experiment with FEV was 1.77 fold enrichment (6-mer frequency, TF over GST control); with ETV5, 1.63 fold enrichment (6-mer frequency, TF over GST control); in the experiment with HSF1 it was 1.09 fold enrichment (6-mer frequency, TF over GST control); with SPIC, 1.61 fold enrichment (6-mer frequency, TF over GST control); with ELF4, 1.56 fold enrichment (6-mer frequency, TF over GST control); with ELK4 it was 1.53 fold enrichment (6-mer frequency, TF over GST control). The binding signal with ETV2 was 1.65 fold enrichment (6-mer frequency, TF over GST control); in the experiment with ELF3, 1.48 fold enrichment (6-mer frequency, TF over GST control); with CRX it was 1.17 fold enrichment (6-mer frequency, TF over GST control); with ETV1, 1.64 fold enrichment (6-mer frequency, TF over GST control).

For the sequence TACTGA, the binding signal with FEV is 1.03 fold enrichment (6-mer frequency, TF over GST control); with ETV5, 1.13 fold enrichment (6-mer frequency, TF over GST control); in the experiment with HSF1, 1.07 fold enrichment (6-mer frequency, TF over GST control); with SPIC it was 1.03 fold enrichment (6-mer frequency, TF over GST control); with ELF4 it was 1.11 fold enrichment (6-mer frequency, TF over GST control); with ELK4, 1.32 fold enrichment (6-mer frequency, TF over GST control). Also, the binding signal in the experiment with ETV2 was 1.12 fold enrichment (6-mer frequency, TF over GST control); with ELF3, 1.2 fold enrichment (6-mer frequency, TF over GST control); in the experiment with CRX it was 1.2 fold enrichment (6-mer frequency, TF over GST control); in the experiment with ETV1, 1.02 fold enrichment (6-mer frequency, TF over GST control).

The values above are taken from PMC7862700, “An all-to-all approach to the identification of sequence-specific readers for epigenetic DNA modifications on cytosine”.
